# Measured potencies and affinities stand elsewhere.
# Key:
# Klebsiella pneumoniae = details: Concentration 32 ug.mL-1; ASSAY_TEST Inhibition of Bacterial Growth; detection method Absorption (OD600); MEDIA CAMHB; plate type 384well; NBS; CORNING #3640; time 18 hr
# Candida albicans = details: 32 ug/mL
# Cryptococcus neoformans = details: Concentration 32 ug.mL-1; ASSAY_TEST Inhibition of Fungal Growth; detection method Resazurin; Absorption (OD600-OD570); plate type 384well; NBS; CORNING #3640
Structure (SMILES),Inhibition (Klebsiella pneumoniae) [%],Inhibition (Candida albicans) [%],Inhibition (Cryptococcus neoformans) [%]
CCCCCCCNS(=O)(=O)CCNC(=O)[C@H](O)C(C)(C)CO,15.06,-2.91,2.56
CC(C)(CO)[C@H](O)C(=O)NCCCc1cn(C[C@H]2O[C@@H](n3ccc(N)nc3=O)[C@H](O)[C@@H]2O)nn1,15.48,1.6,-4.03
CCCCCCCNC(=O)CCNC(=O)C(O)C(C)(C)C (centres undefined),17.81,1,0.36
CC(C)(CN)C(O)C(=O)NCCC(=O)NCCc1ccccc1 (centres undefined),28.43,3.05,42.65
CC(C)(C)C(O)C(=O)NCCC(=O)NCCc1ccccc1 (centres undefined),24.7,0.67,-0.45
CC(C)(COP(=O)(O)O)[C@@H](O)C(=O)NCCC(=O)NCCc1ccccc1,20.53,1.57,21.44
CC(C)(CO)[C@H](O)C(=O)NCCC(=O)OCc1cn(C[C@H]2O[C@@H](n3ccc(N)nc3=O)[C@H](O)[C@@H]2O)nn1,19.86,3.13,-1.73
C#CCNC(=O)[C@H](O)C(C)(C)CO,17.37,-0.84,-0.61
CC(C)(CO)[C@@H](O)C(=O)NCCC(=S)NCCc1ccccc1,23.06,-0.77,0.82
CC(CC(=O)NCCc1ccccc1)NC(=O)[C@H](O)C(C)(C)CO (some centres undefined),21.7,3.05,2.32
CC(C)(CO)[C@H](O)C(=O)NCCC(=O)NCc1cn(C[C@H]2O[C@@H](n3ccc(N)nc3=O)[C@H](O)[C@@H]2O)nn1,19,2.72,-1.6
CC(C)(CO)[C@@H](O)C(=O)N/C=C/C(=O)NCCc1ccccc1,27.58,6.96,-6.96
CC(C)(CO)[C@@H](O)C(=O)NCCC(=O)NNCc1ccccc1,28.52,4.15,-4.98
CCCCCCCNC(=S)CCNC(=O)[C@H](O)C(C)(C)CO,15.93,2.87,-3.35
CC(C)(CO)[C@H](O)C(=O)NCc1cn(C[C@H]2O[C@@H](n3ccc(N)nc3=O)[C@H](O)[C@@H]2O)nn1,7.03,-0.48,6.11
CCCCCCNNC(=O)CCNC(=O)[C@H](O)C(C)(C)CO,13.13,-0.25,3.11
CC(C)(CO)[C@H](O)C(=O)NCCc1cn(C[C@H]2O[C@@H](n3ccc(N)nc3=O)[C@H](O)[C@@H]2O)nn1,11.31,0.57,-3.52
CC(C)(CO)C(O)C(=O)NCCCOP(=O)(O)OCC1OC(n2ccc(N)nc2=O)C(O)C1O (centres undefined),14.41,3.26,-6.1
